In paper PMC7862700, “An all-to-all approach to the identification of sequence-specific readers for epigenetic DNA modifications on cytosine”:

Tests used:
Test in all cases: DAPPL (digital affinity profiling via proximity ligation, sequencing); 10 mM Tris-HCl pH 7.5, 50 mM NaCl, 1 mM DTT, 4% glycerol, room temperature, 30 min; GST-TFs on glutathione beads, 16-mer random dsDNA library, 0.1% formaldehyde crosslink after washing; high values mean tight binding
[1] = target: T1, FEV (Homo sapiens, UniProt Q99581 1-238); details: protein: recombinant; tags: N-terminal GST; dsDNA, one strand shown
T1 sequence: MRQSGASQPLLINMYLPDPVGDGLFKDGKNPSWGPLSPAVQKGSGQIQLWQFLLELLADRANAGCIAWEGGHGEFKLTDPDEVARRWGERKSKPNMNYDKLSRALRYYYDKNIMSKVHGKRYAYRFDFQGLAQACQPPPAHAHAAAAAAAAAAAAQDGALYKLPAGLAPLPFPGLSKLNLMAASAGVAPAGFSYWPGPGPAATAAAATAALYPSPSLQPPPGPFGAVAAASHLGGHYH
Procedure, shortened: (§1)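 Human transcription factors carrying a GST fusion were produced in yeast, bound to glutathione beads, tagged with DNA barcodes and pooled together with a tag-only sample. Each pool was held with 200 nmole of a random double-stranded 16-mer DNA library in Tris/NaCl/DTT/glycerol buffer for 30 min at room temperature, then washed, crosslinked in 0.1% formaldehyde, proximity-ligated with BsaI/T4 ligase (1 h, 37 °C), PCR-amplified and sequenced on an Illumina NextSeq500. Binding signal is the read frequency of each hexamer for a given factor divided by its frequency in the tag-only sample.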

[2] = target: ETV5 (Homo sapiens, UniProt P41161 1-510); details: protein: recombinant; tags: N-terminal GST; dsDNA, one strand shown
Procedure, shortened: as §1

[3] = target: HSF1 (Homo sapiens, UniProt Q00613 1-529); details: protein: recombinant; tags: N-terminal GST; chain copies: 3; dsDNA, one strand shown
Procedure, shortened: as §1

[4] = target: T2, SPIC (Homo sapiens, UniProt Q8N5J4 1-248); details: protein: recombinant; tags: N-terminal GST; dsDNA, one strand shown
T2 sequence: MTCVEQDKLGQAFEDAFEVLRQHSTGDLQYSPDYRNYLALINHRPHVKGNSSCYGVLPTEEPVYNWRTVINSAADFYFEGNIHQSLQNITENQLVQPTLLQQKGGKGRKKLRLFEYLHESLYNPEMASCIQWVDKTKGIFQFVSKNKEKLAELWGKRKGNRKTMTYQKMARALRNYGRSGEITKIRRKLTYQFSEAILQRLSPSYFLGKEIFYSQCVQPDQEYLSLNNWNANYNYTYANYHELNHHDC
Procedure, shortened: as §1

[5] = target: ELF4 (Homo sapiens, UniProt Q99607 1-663); details: protein: recombinant; tags: N-terminal GST; dsDNA, one strand shown
Procedure, shortened: as §1

[6] = target: T3, ELK4 (Homo sapiens, UniProt P28324-2 1-405); details: protein: recombinant; tags: N-terminal GST; dsDNA, one strand shown
T3 sequence: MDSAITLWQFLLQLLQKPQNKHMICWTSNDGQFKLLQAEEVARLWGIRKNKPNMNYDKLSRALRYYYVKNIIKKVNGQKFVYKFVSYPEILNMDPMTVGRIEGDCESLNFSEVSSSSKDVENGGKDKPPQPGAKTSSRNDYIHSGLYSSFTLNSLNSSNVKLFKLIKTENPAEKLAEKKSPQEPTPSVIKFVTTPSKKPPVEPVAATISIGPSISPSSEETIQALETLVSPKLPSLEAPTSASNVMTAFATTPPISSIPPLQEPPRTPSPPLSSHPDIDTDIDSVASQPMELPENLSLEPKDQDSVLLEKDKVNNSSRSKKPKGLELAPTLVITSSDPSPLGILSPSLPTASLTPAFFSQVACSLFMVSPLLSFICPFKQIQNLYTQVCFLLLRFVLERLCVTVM
Procedure, shortened: as §1

[7] = target: T4, ETV2 (Homo sapiens, UniProt O00321 1-342); details: protein: recombinant; tags: N-terminal GST; dsDNA, one strand shown
T4 sequence: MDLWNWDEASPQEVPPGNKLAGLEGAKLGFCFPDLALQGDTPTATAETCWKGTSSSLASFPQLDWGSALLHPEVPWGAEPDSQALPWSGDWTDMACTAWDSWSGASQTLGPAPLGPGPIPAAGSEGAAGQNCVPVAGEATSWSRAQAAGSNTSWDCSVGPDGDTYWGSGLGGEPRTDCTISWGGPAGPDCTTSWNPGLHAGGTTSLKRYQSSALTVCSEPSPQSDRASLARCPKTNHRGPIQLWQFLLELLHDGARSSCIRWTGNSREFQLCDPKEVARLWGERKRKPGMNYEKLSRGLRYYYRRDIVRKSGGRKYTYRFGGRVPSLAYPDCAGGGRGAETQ
Procedure, shortened: as §1

[8] = target: T5, ELF3 (Homo sapiens, UniProt P78545 1-371); details: protein: recombinant; tags: N-terminal GST; dsDNA, one strand shown
T5 sequence: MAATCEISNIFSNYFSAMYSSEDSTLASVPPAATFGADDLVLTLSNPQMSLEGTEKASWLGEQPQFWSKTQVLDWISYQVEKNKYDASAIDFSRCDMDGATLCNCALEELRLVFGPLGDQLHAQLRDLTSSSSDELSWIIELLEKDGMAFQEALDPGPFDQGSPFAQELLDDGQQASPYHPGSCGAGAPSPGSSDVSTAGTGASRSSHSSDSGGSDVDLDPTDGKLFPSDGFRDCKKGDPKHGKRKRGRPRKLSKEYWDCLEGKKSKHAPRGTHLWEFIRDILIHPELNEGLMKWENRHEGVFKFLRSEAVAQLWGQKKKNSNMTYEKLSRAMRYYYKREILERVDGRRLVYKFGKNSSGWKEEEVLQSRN
Procedure, shortened: as §1

[9] = target: CRX (Homo sapiens, UniProt O43186 1-299); details: protein: recombinant; tags: N-terminal GST; dsDNA, one strand shown
Procedure, shortened: as §1

[10] = target: ETV1 (Homo sapiens, UniProt P50549 1-477); details: protein: recombinant; tags: N-terminal GST; dsDNA, one strand shown
Procedure, shortened: as §1

[11] = target: T6, ERF (Homo sapiens, UniProt P50548 1-548); details: protein: recombinant; tags: N-terminal GST; dsDNA, one strand shown
T6 sequence: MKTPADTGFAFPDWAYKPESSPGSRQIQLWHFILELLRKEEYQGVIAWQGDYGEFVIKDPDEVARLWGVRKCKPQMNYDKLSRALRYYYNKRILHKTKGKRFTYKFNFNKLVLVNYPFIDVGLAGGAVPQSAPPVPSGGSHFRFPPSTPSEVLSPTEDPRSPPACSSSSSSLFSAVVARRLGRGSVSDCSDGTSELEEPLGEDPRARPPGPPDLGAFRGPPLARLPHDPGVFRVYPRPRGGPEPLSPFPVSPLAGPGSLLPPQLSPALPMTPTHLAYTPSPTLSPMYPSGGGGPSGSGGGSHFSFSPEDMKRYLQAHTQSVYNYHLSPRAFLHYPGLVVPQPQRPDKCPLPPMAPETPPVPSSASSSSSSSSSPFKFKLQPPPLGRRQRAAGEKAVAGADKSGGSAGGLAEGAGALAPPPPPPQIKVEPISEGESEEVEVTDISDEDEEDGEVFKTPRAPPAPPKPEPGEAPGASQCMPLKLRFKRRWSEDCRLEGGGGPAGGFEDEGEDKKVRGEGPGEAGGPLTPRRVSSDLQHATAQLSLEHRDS
Procedure, shortened: as §1

[12] = target: T7, ETV3L (Homo sapiens, UniProt Q6ZN32 1-361); details: protein: recombinant; tags: N-terminal GST; dsDNA, one strand shown
T7 sequence: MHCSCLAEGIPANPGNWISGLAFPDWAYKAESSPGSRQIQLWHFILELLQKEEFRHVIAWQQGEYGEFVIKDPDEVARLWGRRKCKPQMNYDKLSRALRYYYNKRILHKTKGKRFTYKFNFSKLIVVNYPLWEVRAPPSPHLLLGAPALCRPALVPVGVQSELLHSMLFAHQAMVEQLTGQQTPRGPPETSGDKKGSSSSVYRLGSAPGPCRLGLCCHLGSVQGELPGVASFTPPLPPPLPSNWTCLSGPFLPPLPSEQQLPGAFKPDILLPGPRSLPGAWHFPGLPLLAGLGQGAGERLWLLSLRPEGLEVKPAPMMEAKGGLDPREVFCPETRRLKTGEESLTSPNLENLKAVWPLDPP
Procedure, shortened: as §1

[13] = target: T8, ETS2 (Homo sapiens, UniProt P15036 1-469); details: protein: recombinant; tags: N-terminal GST; dsDNA, one strand shown
T8 sequence: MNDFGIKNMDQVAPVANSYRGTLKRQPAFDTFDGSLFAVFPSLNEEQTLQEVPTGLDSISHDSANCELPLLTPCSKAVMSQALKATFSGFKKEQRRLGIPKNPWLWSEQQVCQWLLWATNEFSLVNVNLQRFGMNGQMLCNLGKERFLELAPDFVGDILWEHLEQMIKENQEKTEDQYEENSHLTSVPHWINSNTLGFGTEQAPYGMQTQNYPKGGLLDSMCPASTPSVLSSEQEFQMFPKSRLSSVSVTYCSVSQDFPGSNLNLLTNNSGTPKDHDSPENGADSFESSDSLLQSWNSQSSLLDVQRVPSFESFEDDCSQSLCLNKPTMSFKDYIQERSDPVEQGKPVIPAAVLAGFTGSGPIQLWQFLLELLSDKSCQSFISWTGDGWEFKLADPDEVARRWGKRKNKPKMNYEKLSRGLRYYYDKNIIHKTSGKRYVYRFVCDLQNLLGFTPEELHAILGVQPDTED
Procedure, shortened: as §1

[14] = target: T9, SPDEF (Homo sapiens, UniProt O95238 1-335); details: protein: recombinant; tags: N-terminal GST; dsDNA, one strand shown
T9 sequence: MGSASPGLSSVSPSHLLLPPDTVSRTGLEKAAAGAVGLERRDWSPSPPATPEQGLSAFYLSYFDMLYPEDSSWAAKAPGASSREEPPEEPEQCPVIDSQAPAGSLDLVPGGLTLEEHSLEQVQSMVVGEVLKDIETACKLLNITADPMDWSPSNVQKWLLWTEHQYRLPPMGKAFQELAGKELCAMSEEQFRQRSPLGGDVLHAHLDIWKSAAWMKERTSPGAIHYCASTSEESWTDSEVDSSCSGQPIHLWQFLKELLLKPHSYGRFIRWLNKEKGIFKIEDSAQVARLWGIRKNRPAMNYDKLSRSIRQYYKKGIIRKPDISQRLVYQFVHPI
Procedure, shortened: as §1

[15] = target: T10, ETV7 (Homo sapiens, UniProt Q9Y603 1-341); details: protein: recombinant; tags: N-terminal GST; dsDNA, one strand shown
T10 sequence: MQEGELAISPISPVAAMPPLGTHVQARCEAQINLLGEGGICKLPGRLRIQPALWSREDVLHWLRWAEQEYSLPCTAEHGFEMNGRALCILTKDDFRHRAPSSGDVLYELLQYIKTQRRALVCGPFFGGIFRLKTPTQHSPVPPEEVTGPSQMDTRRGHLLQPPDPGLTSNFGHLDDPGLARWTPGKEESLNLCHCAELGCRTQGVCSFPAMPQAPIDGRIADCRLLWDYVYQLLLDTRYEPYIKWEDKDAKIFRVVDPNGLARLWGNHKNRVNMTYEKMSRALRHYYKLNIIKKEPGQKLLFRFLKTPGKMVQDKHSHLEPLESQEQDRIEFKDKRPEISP
Procedure, shortened: as §1

[16] = target: T11, ELF5 (Homo sapiens, UniProt Q9UKW6-2 1-255); details: protein: recombinant; tags: N-terminal GST; dsDNA, one strand shown
T11 sequence: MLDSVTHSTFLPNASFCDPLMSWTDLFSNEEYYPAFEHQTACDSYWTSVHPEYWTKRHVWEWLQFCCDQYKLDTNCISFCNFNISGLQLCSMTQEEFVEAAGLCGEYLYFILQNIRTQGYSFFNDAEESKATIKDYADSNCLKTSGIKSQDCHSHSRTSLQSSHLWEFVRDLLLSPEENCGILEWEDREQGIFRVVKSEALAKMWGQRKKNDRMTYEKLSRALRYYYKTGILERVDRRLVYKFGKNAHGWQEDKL
Procedure, shortened: as §1

[17] = target: T12, ETV3 (Homo sapiens, UniProt P41162-2 1-143); details: protein: recombinant; tags: N-terminal GST; dsDNA, one strand shown
T12 sequence: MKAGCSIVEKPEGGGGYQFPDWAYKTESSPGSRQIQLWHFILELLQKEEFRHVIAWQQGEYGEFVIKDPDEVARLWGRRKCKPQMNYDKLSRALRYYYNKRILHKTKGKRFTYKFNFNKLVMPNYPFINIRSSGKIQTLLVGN
Procedure, shortened: as §1

[18] = target: ETV6 (Homo sapiens, UniProt P41212 1-452); details: protein: recombinant; tags: N-terminal GST; dsDNA, one strand shown
Procedure, shortened: as §1

CRX, sequence (O43186 whole entry): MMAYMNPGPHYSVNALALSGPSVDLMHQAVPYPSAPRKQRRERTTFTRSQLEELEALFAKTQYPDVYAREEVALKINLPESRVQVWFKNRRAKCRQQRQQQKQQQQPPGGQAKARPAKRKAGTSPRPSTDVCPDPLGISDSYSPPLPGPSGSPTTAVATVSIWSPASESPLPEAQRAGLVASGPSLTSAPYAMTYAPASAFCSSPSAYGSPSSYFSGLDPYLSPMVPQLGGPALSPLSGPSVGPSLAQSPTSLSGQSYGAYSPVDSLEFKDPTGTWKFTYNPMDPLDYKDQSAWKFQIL
ETV1, sequence (P50549 whole entry): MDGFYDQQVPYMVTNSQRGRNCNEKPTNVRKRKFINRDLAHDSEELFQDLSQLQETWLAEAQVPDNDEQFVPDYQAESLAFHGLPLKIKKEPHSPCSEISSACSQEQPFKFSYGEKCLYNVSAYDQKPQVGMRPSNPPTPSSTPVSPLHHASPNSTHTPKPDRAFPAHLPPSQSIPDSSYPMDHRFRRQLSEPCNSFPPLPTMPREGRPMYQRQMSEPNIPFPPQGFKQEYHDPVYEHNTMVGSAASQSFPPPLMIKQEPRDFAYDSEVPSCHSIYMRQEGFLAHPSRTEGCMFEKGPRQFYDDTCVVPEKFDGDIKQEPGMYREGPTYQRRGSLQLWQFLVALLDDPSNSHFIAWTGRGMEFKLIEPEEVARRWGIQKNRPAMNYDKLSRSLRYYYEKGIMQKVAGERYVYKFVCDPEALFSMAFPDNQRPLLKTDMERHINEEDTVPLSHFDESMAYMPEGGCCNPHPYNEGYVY
HSF1, sequence (Q00613 whole entry): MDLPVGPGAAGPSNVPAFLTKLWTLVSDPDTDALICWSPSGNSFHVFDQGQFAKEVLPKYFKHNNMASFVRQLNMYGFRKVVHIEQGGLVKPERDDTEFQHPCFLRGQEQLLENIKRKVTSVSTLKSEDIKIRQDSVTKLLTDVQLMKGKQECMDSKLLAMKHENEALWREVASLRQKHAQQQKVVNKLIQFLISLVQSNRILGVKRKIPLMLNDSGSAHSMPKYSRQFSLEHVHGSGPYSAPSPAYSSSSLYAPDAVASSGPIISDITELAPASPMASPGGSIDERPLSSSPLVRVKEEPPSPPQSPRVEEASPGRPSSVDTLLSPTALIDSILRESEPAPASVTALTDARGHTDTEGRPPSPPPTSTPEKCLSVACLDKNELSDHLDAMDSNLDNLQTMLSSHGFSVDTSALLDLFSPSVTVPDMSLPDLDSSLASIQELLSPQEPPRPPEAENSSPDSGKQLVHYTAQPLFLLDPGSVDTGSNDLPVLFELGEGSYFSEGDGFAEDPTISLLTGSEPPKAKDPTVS
ELF4, sequence (Q99607 whole entry): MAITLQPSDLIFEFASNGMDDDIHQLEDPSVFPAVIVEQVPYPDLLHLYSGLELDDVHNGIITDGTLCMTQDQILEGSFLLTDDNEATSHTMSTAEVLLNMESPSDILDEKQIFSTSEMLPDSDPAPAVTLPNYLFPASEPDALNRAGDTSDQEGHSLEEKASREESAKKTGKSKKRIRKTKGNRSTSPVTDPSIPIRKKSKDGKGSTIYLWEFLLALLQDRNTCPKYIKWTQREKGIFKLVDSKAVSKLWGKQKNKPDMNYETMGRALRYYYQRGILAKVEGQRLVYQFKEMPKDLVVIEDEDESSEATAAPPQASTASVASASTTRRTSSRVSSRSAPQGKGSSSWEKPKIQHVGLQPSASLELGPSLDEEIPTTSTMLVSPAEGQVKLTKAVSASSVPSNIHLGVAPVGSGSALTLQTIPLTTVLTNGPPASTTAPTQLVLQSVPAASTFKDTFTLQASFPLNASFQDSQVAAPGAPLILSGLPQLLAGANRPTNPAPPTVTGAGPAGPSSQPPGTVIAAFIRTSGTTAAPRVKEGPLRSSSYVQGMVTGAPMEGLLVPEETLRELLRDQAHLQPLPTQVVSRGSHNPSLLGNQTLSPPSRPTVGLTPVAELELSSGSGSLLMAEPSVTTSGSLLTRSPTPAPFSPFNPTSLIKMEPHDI
ETV5, sequence (P41161 whole entry): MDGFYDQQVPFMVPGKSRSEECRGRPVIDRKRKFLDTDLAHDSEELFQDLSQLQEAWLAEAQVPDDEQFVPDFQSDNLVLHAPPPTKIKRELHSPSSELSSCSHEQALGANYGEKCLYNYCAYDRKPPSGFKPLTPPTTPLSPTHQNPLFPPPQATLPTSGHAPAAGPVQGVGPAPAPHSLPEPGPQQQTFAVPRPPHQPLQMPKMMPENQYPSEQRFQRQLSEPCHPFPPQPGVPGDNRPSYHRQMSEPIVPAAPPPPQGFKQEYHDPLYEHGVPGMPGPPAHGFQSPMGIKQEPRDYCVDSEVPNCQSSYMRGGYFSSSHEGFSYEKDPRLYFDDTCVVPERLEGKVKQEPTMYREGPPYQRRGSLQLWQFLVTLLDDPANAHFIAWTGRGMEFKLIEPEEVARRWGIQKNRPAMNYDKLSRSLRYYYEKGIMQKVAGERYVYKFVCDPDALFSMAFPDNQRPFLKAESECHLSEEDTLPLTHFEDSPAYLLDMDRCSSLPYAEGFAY
ETV6, sequence (P41212 whole entry): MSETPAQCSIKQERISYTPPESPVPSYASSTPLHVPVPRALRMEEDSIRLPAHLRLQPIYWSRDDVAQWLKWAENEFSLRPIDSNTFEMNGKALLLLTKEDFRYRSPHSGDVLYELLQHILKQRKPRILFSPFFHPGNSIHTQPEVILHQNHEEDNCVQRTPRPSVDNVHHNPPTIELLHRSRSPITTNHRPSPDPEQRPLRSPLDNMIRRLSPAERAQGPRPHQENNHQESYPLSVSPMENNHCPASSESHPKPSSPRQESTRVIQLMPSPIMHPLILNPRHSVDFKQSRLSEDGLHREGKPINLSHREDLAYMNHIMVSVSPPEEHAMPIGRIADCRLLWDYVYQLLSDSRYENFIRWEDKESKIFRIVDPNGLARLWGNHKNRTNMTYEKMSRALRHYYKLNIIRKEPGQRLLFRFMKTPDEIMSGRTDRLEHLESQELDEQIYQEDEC

Sequence: AACCAA
- binding signal [1]: 1.19 fold enrichment (6-mer frequency, TF over GST control)
- binding signal [2]: 1.21 fold enrichment (6-mer frequency, TF over GST control)
- binding signal [3]: 1.08 fold enrichment (6-mer frequency, TF over GST control)
- binding signal [4]: 1.1 fold enrichment (6-mer frequency, TF over GST control)
- binding signal [5]: 1.33 fold enrichment (6-mer frequency, TF over GST control)
- binding signal [6]: 1.05 fold enrichment (6-mer frequency, TF over GST control)
- binding signal [7]: 1.21 fold enrichment (6-mer frequency, TF over GST control)
- binding signal [8]: 1.32 fold enrichment (6-mer frequency, TF over GST control)
- binding signal [9]: 1.09 fold enrichment (6-mer frequency, TF over GST control)
- binding signal [10]: 1.2 fold enrichment (6-mer frequency, TF over GST control)
- binding signal [11]: 1.25 fold enrichment (6-mer frequency, TF over GST control)
- binding signal [12]: 1.15 fold enrichment (6-mer frequency, TF over GST control)
- binding signal [13]: 1.23 fold enrichment (6-mer frequency, TF over GST control)
- binding signal [14]: 1.21 fold enrichment (6-mer frequency, TF over GST control)
- binding signal [15]: 1.2 fold enrichment (6-mer frequency, TF over GST control)
- binding signal [16]: 1.16 fold enrichment (6-mer frequency, TF over GST control)
- binding signal [17]: 1.18 fold enrichment (6-mer frequency, TF over GST control)
- binding signal [18]: 1.29 fold enrichment (6-mer frequency, TF over GST control)
